# From PubChem BioAssay
# Rows were chosen to be rich in hits. Some 4.3% of all compounds tested hit in one or more screens of this group.
# uPA surface inh: inhibitors of cell surface uPA generation; cell surface uPA generation assay, qHTS; Potency, µM (series often up to 38.3 µM), inactives show at the highest dose activity change, negative = inhibition, most hits filed as inhibitors; 330,000 compounds, 0.31% hits; AID 540303; active = well fitted inhibition curve with a large enough effect; inconclusive = small, poorly fitted or top-dose-only effect; inactive = no such curve, though single readings can be large or run the other way; tested in mouse RAW 264.7 cells; note: potency is the fitted concentration of half-maximal effect; % is set by controls: 0 for no effect and ±100 for the full control effect; nearly all actives have a fitted effect of over 55% in size
# SW480 rereplic: inducers of DNA re-replication in SW480 colon cancer cells | SW480 DNA re-replication, Hoechst DNA content imaging, 48 h | Potency, µM (doses to about 46.1 µM), for inactives: at the top dose re-replication activation, actives largely listed as activators | 340,000 compounds, 1.8% hits | AID 624297; note: potency is the fitted concentration of half-maximal effect; % of control where 0% means no effect; nearly all actives have a fitted effect of over 55% in size
#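 First, 250 cells per well were seeded. Next, compound or vehicle (23 nL) was pinned in, plates sat 48 hr at 37 C. Finally Hoechst was added for 40 min before fluorescence scanning.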
# Giardia kill: kills Giardia lamblia; Giardia lamblia trophozoite viability; activity change, % at 7.66 µM, hits read low; 340,000 compounds, 0.15% hits; AID 540267; in the data active = activity change below about -80%; inconclusive = between about -30% and that limit;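 note: parasites exposed to compound for two days anaerobically before the ATP read; % is set by controls: 0 for no effect and ±100 for the full control effect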
#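 Trophozoites 100 cells/well + cpd; 48 hrs, 37 deg C, anaerobic. ATPLite 1-Step added, 15-30 min RT, luminescence read (ATP-based viability).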
# MCF10A rerep: DNA re-replication induction in MCF 10a cells; Potency, µM (series often up to 46.1 µM), inactives show at the highest dose activity, positive = re-replication, hits mostly activators; 350,000 compounds, 2.9% hits; MCF 10A DNA re-replication, Hoechst nuclear intensity, 48 h; AID 624296; note: potency is the fitted concentration of half-maximal effect; % of control where 0% means no effect; nearly all actives have a fitted effect of over 50% in size
# * marks the source's active call; other numbers are inactive results; ? = inconclusive; / = no result given; [ ] = dose if it differs, or a comment. Unless noted, calls come from the whole dose curve; as a rule, active = well fitted activation curve with a large enough effect; inconclusive = small, poorly fitted or top-dose-only effect; inactive = no such curve, though single readings can be large or run the other way.
SMILES,uPA surface inh,SW480 rereplic,Giardia kill,MCF10A rerep
COc1ccc(/C=C/C(=O)N(CCC(N)=O)c2ccccc2)cc1S(=O)(=O)N1CCOCC1,0%,4.6µM*,7,-1%
COC(=O)C1=C[C@@H](C(=O)OC)[C@@H]2C3=C(C(=O)[C@]2(C)NC(=O)c2ccccc2)[C@H](C)[C@@H]2C(=O)NC(=O)[C@@H]2[C@@H]3C1,/,/,23,/
Cn1c(SCC(=O)NCC2CCCO2)ncc(C(=O)Nc2ccc(Cl)cc2)c1=O (stereo unspecified),-3%,4.6µM*,-27,18µM*
Cc1ccc(S(=O)(=O)N2CCN(c3nc(C(N)=O)nc4ccccc34)CC2)cc1,/,/,14,/
COC(=O)[C@]1(C)N[C@H](CN(C)S(=O)(=O)c2ccc(F)cc2)[C@@H]2C(=O)N(C)C(=O)[C@@H]21,12%,-19%,-17,?
Cc1ccccc1CSc1nc2[nH]ncc2c(=O)[nH]1,6%,-75%,-1,-13%
CCN(CC)S(=O)(=O)c1ccc(N/N=C(\C)c2ccc(OC)cc2O)nc1,5.6µM*,?,-10,3%
CC(Oc1ccc2c(-c3ccccc3)cc(=O)oc2c1)C(=O)NCC(O)c1ccccc1 (stereo unspecified),6%,?,5,-4%
N#Cc1ccc(-c2csc(NNC(=O)c3ccccc3)n2)cc1,-17%,?,-5,-3%
COC(=O)CS(=O)(=O)c1cc(Br)cc2c1N(C(C)=O)CC2,3%,-3%,-23,-2%
CCOc1ccc(NC(=O)CSc2nc(-c3cccs3)cc(C(F)(F)F)n2)c([N+](=O)[O-])c1,4%,11%,-23,12µM*
Cc1cccc(N2C(=O)c3cccc4c(N)ccc(c34)C2=O)c1,2%,8.2µM*,-2,?
COc1ccc2nc(C)cc(SCC(=O)N/N=C/c3ccc(O)cc3O)c2c1,-11%,?,6,6.5µM*
COc1ccc2c(c1OC)c(=O)n1c3ccc(OC(C)C(=O)NCCN4CCOCC4)cc3c3ccnc2c31 (stereo unspecified),11%,?,5,-5%
O=C(NCc1ccco1)C1CCN(C(=O)c2cc3sccc3n2Cc2ccc(Cl)cc2)CC1,?,?,4,21µM*
N=C(N=C(N)N)N1CCc2ccccc21,7%,-2%,-1,1%
C=CCn1c(SCc2csc(C)n2)nc2sc3c(c2c1=O)CCC(C)C3 (stereo unspecified),2%,-1%,4,21µM*
O=C(N/N=C/c1ccc([N+](=O)[O-])o1)c1ccccc1NS(=O)(=O)c1cccs1,-5%,?,?,18µM*
COC(=O)c1cc2c(ccn2-c2ccc(F)cc2)n1CC(=O)C(C)(C)C,6%,-2%,11,-16%
O=C(Nc1ccc(Cl)cn1)C1CCCN(c2ncnc3c2nc2n3CCCCC2)C1 (stereo unspecified),9%,26µM*,20,2%
CN(C)c1ccc(/C=N/NC(=O)c2ccc(-n3cnnn3)cc2)cc1,-10%,-6%,?,1%
COc1ccc2c(c1)c(CC(=O)Nc1ccc(C(C)=O)cc1)c(C)n2C(=O)c1ccc(Cl)cc1,4%,-18%,-3,3%
COc1ccc(C2NC(=S)NC(C)=C2C(=O)c2ccccc2)cc1OC (stereo unspecified),5%,23µM*,-5,?
N=c1c2c(-c3ccccc3)c(-c3ccccc3)oc2ncn1CCCN1CCOCC1,4%,?,29,12µM*
COCCCNC(=O)c1c(N)n(-c2cccc(S(N)(=O)=O)c2)c2nc3ccccc3nc12,-2%,21µM*,-18,18µM*
SMILES,uPA surface inh,SW480 rereplic,Giardia kill,MCF10A rerep
Cc1ccc(-c2nn(-c3ccccc3)cc2CN(Cc2ccccc2)C(=O)c2ccco2)o1,-5%,?,9,16µM*
CCN(CC)CCCNC(=O)c1ccc(OCC(=O)Nc2ccccc2C(F)(F)F)c(OC)c1,-9%,?,17,18µM*
NS(=O)(=O)c1ccc(S(=O)(=O)N2CCN(c3nc(-c4ccccc4)nc4ccccc34)CC2)cc1,/,/,4,/
Cc1cc(Br)ccc1OCC(=O)N(Cc1nc(-c2ccccc2)no1)C(C)C,/,?,7,18µM*
Cc1nc(NC(=O)/C=C/c2ccccc2)sc1C(=O)Nc1ccccc1,-2%,?,-12,21µM*
N#Cc1ccc2c(c1)N(CCCN1CCC(O)CC1)c1ccccc1S2,/,7%,/,1%
Nc1ccc2oc(-c3ccccc3Cl)cc(=O)c2c1O,?,-5%,4,-11%
CCC(=O)Nc1c(S(=O)(=O)c2ccccc2)c2nc3ccccc3nc2n1C(C)c1ccccc1 (stereo unspecified),0%,?,-5,21µM*
Cc1c(C(=O)O)sc2ncnc(N3CCCCC3C)c12 (stereo unspecified),1%,-6%,-14,3%
Cc1cc(S(=O)(=O)NCc2cccnc2)ccc1-n1cnnn1,-5%,?,-3,18µM*
S=c1[nH]cc(-c2ccccc2)n1-c1ccccc1Cl,-5%,-3%,6,8%
COc1ccccc1Nc1nnc(SCc2nnc(-c3cc(OC)c(OC)c(OC)c3)o2)s1,-7%,?,-1,21µM*
